Legend:
Conditions in all cases: concentration: 1 μM, replicates: in singlicate; n = 1
[1] = system: SGK2
[2] = system: SGK3
[3] = system: SGK
[4] = system: SIK2
[5] = system: SIK
[6] = system: SLK
[7] = system: T1, SNARK
T1 construct: gene NUAK2

[8] = system: SNRK
[9] = system: SRC
[10] = system: SRMS
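Note: KINOMEscan kinase panel screen.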

Row | Compound | %Inh [1] | %Inh [2] | %Inh [3] | %Inh [4] | %Inh [5] | %Inh [6] | %Inh [7] | %Inh [8] | %Inh [9] | %Inh [10]
1 | COc1ccc(-c2cc3c(C)nc(N)nc3n([C@H]3CC[C@H](OCCO)CC3)c2=O)cn1 | 0% | 17% | 0% | 5% | 18% | 0% | 0% | 0% | 8% | 1%
2 | CCC(=O)c1c(-c2ccccc2)c2cc(Cl)ccc2c(=O)n1Cc1cc(S(C)(=O)=O)n(CC(F)F)n1 | 0% | 0% | 0% | 2% | 0% | 0% | 10% | 0% | 7% | 0%
3 | Nc1ncnc2c1ncn2-c1ccc(Cl)cc1 [AH2635] | 0% | 0% | 0% | 0% | 3% | 20% | 0% | 0% | 0% | 0%
4 | CCc1nc(-c2cccc(C)c2)c(-c2ccncc2)s1 | 0% | 0% | 0% | 4% | 2% | 26% | 0% | 9% | 0% | 0%

— publication PMC5540273 (PLoS ONE, 2017)
